Source: PubChem BioAssay (NCATS)
Records with an inconclusive call do not appear. A call without a number means that no potency is given here. Calls of active or inactive are those of the source. Calls come from the whole dose curve; as a rule, active = well fitted curve in the direction sought with a large enough effect; inconclusive = small, poorly fitted or top-dose-only effect, or another doubt; inactive = no such curve, though single readings can be large; an effect the other way counts as inactive or inconclusive.

Key:
[1] = molecular target: Tyrosine-protein kinase Yes (Homo sapiens) (UniProt P07947); assay: qHTS for small molecule inhibitors of Yes1 kinase: Primary Screen (AID 686947); note: nearly all actives have a fitted effect of over 60% in size; note: potency is the fitted concentration of half-maximal effect
Tyrosine-protein kinase Yes (Homo sapiens), sequence (P07947 whole entry, looked up): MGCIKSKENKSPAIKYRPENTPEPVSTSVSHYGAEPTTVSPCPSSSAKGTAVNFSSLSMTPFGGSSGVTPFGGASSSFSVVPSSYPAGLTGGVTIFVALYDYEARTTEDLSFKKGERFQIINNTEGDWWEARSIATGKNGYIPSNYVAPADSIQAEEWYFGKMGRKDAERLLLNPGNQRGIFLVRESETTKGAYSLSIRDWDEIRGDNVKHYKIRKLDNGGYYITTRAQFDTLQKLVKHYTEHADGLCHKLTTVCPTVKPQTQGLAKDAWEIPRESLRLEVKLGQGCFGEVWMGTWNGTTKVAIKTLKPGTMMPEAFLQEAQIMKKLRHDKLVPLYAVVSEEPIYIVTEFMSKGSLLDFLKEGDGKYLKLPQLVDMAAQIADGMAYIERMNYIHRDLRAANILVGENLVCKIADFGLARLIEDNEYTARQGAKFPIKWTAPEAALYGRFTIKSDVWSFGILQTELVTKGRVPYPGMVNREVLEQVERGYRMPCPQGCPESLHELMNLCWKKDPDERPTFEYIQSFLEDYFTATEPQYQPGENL
In short: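 ADP-Glo luminescence readout; final 4 nM Yes1, 0.1 mM ATP, 0.3 mg/mL poly(E4Y), Tris pH 7.5, MgCl2, DTT, Brij-35. 20 min compound preincubation, 60 min reaction at RT. Normalized to DMSO wells with and without enzyme.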

[2] = qHTS for small molecule inhibitors of Yes1 kinase: Counter Assay (AID 686950);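 note: no kinase present so only ADP-Glo detection of a fixed ADP amount is tested; luminescence from ADP-Glo reporting ADP in a fixed ATP and ADP mixture; series mostly up to about 77 µM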
In short: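 Enzyme-free ADP-Glo interference check: compounds were preincubated 20 min in buffer, then an ATP/ADP mix (0.08 mM ATP, 0.02 mM ADP final) was added for 60 min at room temperature before two-step ADP-Glo luminescence detection.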

Structure (SMILES) | Potency [1] | outcome [2]
COc1cc(Nc2ncc(-c3ccccc3)o2)cc(OC)c1OC | 328 nM (active) | inactive
COc1ccc(-c2nn3ncccc3c2-c2ccnc(Nc3ccc(Cl)c(C(F)(F)F)c3)n2)cc1 | 3680 nM (active) | inactive
O=C(Nc1n[nH]c2nc(-c3ccco3)c(Br)cc12)C1CC1 | 8230 nM (active) | inactive
CC1=C(C(=O)Nc2ccc3[nH]ncc3c2)C(c2ccc3ccccc3c2)CC(=O)N1 (configuration not stated) | 582 nM (active) | inactive
O=C(Nc1n[nH]c2nc(-c3ccco3)ccc12)C1CC1 | 2320 nM (active) | inactive
O=S1CCN(Cc2ccc(-c3ccc4ncnc(Nc5ccc(OCc6ccccc6)c(F)c5)c4c3)o2)CC1 | 463 nM (active) | inactive
O=C(NCC1CC1)c1ccc(-c2cccc(C(=O)NC3CC3)c2)cc1 | inactive | inactive
COc1cccc(-n2nc(C)c3c(NN=C(C)c4ccncc4)ncnc32)c1 | inactive | inactive
O=C1Nc2ccccc2C1=C1CCc2cc(O)ccc21 | 9230 nM (active) | inactive
COc1c(C(N)=O)cc(-c2ccc(Cl)cc2)cc1-c1ccc(S(N)(=O)=O)cc1 | 10400 nM (active) | inactive
COc1cc(C=NNc2ncnc3c2cnn3C(C)C)ccc1O | 184 nM (active) | inactive
COc1ccc(-c2nn3ncccc3c2-c2ccnc(Nc3ccc(F)c(F)c3)n2)cc1 | 328 nM (active) | inactive
N#Cc1ccc2c(-c3ccnc(NC4CC4)n3)c(-c3ccc(F)cc3)nn2c1 | 26000 nM (active) | inactive
CCS(=O)(=O)c1ccc(OC)c(Nc2nccc(N(C)c3ccc4c(C)[nH]nc4c3)n2)c1 | 51.9 nM (active) | inactive
NS(=O)(=O)c1ccc(-c2ccc3c(NC(=O)C4CC4)n[nH]c3c2)cc1 | 1840 nM (active) | inactive
COc1ccccc1-c1cc(C=C2C(=O)Nc3ncc(Br)cc32)cc(Br)c1O | 733 nM (active) | inactive
NC(=O)c1ccc(Oc2nccc(-c3c(-c4ccc(F)cc4)ncn3C3CCNCC3)n2)cc1 | 11600 nM (active) | inactive
Nc1nccc(-c2c(-c3ccc(F)cc3)ncn2CCCN2CCOCC2)n1 | 9230 nM (active) | inactive

Structure (SMILES) | Potency [1] | outcome [2]
COc1cc2ncnc(Nc3ccc(C)c(O)c3)c2cc1OC | 164 nM (active) | inactive
CCn1c(-c2nonc2N)nc2ccncc21 | inactive | inactive
O=C(OC1CNC(C#Cc2cc3ncnc(Nc4ccc5c(ccn5Cc5cc(F)ccc5F)c4)c3s2)C1)N1CCOCC1 (configuration not stated) | 29200 nM (active) | inactive
NS(=O)(=O)c1ccc(Nc2ncc(-c3ccccc3)o2)cc1 | inactive | inactive
NC(=O)c1sc(-n2cnc3cc(C(F)(F)F)ccc32)cc1OCc1ccccc1Br | inactive | inactive
COC(=O)Nc1nc2ccc(Oc3ccc(NC(=O)Nc4cc(C(F)(F)F)ccc4F)cc3)cc2s1 | inactive | inactive
COc1cccc(-n2ncc3c(NN=Cc4ccc(C(=O)NCCN(C)C)cc4)ncnc32)c1 | 20.7 nM (active) | inactive
CC1=C(C(=O)Nc2ccc3n[nH]c(C)c3c2)C(c2ccc(C(F)(F)F)cc2)CC(=O)N1 (configuration not stated) | 6540 nM (active) | inactive
CN(c1ccc(NC(=O)Nc2c(Cl)cccc2Cl)cc1)c1ccnc(Nc2cccc(CS(C)(=O)=O)c2)n1 | 1460 nM (active) | inactive
COc1ccc(-c2ccncc2)cc1C(N)=O | inactive | inactive
CN(C)CCNC(=O)Nc1ccc(N(C)c2ccnc(Nc3ccc(CS(C)(=O)=O)cc3)n2)cc1 | 7330 nM (active) | inactive
CCn1c(-c2nonc2N)nc2ccccc21 | inactive | inactive
CCCN(CCS(C)(=O)=O)Cc1ccc(-c2ccc3ncnc(Nc4ccc(OCc5cccc(F)c5)c(Cl)c4)c3c2)o1 | 6540 nM (active) | inactive
CCn1c(-c2nonc2N)nc2cncc(C(=O)NCCNC)c21 | 1300 nM (active) | inactive
Cc1cc(O)cc(C)c1C=Cc1cncc(-c2nn[nH]n2)c1 | 65.4 nM (active) | inactive
CCn1c(-c2nonc2N)nc2cnc(Oc3cccc(NC(=O)c4ccc(N(C)C)cc4)c3)cc21 | inactive | inactive
COc1cc2ncnc(Nc3ccc4c(cnn4Cc4ccccc4)c3)c2cc1OC | 32.8 nM (active) | inactive
CC(Oc1cc(-n2cnc3ccc(OCC4CCN(C)CC4)cc32)sc1C(N)=O)c1ccccc1Cl (configuration not stated) | 1640 nM (active) | inactive
